Source: PubChem (Johns Hopkins Ion Channel Center)
Shown are actives, neighbours in structure and some others; about 1.6% of the full set was active somewhere.
KCNQ2 enhance – KCNQ2 (rat) channel potentiation; O88943; CHO-K1 KCNQ2, FluxOR thallium flux fluorescence; stronger effect = higher value; B-score at 10 µM; hit rate 0.54% among 310,000;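 active means fluorescence ratio B-score at least 3 SD of library B-scores, with initial fluorescence B-score within 3 of them, cut at about 5.3 in these data; same plate scores as AID 2156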;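 further: B-score of peak minus minimum over baseline fluorescence ratio after K+ and Tl+ stimulus; positive B-score means potentiation of KCNQ2 with more thallium influx and brighter signal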
Target sequence (O88943 whole entry, looked up): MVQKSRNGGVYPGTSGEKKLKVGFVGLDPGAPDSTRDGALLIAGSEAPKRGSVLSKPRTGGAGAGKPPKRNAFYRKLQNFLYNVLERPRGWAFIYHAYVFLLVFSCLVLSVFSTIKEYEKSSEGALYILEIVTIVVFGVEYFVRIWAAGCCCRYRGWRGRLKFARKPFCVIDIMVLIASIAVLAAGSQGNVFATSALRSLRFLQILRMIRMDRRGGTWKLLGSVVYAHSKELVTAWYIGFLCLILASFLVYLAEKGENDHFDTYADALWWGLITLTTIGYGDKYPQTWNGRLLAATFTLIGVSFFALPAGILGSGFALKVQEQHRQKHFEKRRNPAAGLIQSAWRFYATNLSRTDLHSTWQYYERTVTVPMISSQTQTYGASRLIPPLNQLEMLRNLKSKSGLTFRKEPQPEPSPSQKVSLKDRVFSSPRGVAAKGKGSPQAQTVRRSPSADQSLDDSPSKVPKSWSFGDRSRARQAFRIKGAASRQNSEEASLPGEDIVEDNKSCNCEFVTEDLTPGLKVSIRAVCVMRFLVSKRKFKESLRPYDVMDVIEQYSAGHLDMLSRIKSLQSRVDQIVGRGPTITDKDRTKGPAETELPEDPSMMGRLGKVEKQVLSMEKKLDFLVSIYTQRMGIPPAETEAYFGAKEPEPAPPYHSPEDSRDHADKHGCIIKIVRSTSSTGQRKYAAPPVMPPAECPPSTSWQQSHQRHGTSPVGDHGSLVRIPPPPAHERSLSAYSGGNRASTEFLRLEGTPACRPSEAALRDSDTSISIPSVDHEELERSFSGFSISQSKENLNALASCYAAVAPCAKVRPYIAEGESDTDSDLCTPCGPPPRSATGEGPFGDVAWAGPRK
KCNQ2 inh – KCNQ2 (rat) channel inhibition. O88943. B-score at 10 µM. CHO-K1 KCNQ2, FluxOR thallium flux, 20 min; stronger effect = lower value. hit rate 1.1% among 310,000;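 active means fluorescence ratio B-score at most minus 3 library SDs, with starting brightness B-score within 2 library SDs, cut at about -5.5 in these data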
Active calls of the source: *; i = inactive; x = not tested or not shown.

SMILES | KCNQ2 enhance | KCNQ2 inh
O=C(CCCCCN1C(=O)[C@@H]2Cc3ccccc3CN2C1=O)Nc1cccc(F)c1 | -5.77 | -5.77*
Clc1ccccc1-c1nnc2n1-c1ccccc1SC2 | x | i
O=C(Cn1cnc(S(=O)(=O)N2CCOCC2)c1)Nc1ccc(OC(F)(F)F)cc1 | x | i
COc1ccccc1CNn1c(-c2cccc(C)c2)nc2ccccc2c1=O | -7.58 | -7.58*
CC(=O)Nc1cccc(Oc2ccc3c(c2)C(=O)NC3=O)c1 | 0.42 | i
CCOc1ccc(C(=O)Nc2ccc3c(c2)OCCO3)cc1 | 1.49 | i
COc1ccc(S(=O)(=O)N(C)C)cc1NS(=O)(=O)c1ccc(F)c(F)c1F | 0.14 | i
Cc1ccc(Nc2nc(CSc3nnc(-c4ccc(F)cc4)n3C)cs2)cc1 | x | i
N/C(=N\OC(=O)Nc1ccccc1)c1ncc(C(F)(F)F)cc1Cl | x | i
O=C(c1cnn2c(C(F)F)cc(-c3ccccc3)nc12)N1CCc2ccccc2C1 | -6.35 | -6.35*
Cc1cc(NC(=O)CSc2nnc(C)n2C)no1 | x | i
CC(C)C(CCNC(=O)CC(Cc1ccccc1)c1ccco1)c1ccco1 (stereo not drawn) | -14 | -14*
COc1ccccc1CNS(=O)(=O)c1ccc(-c2cnc(C3CC3)o2)cc1 | x | i
COC(=O)C1=C(C)C(c2ccc(OC)cc2OC)NC(=O)N1 (stereo not drawn) | x | i
CCC(CO)Nc1nc2ccc(Cl)cc2c2ccccc12 (stereo not drawn) | x | i
COC(=O)c1ccccc1NC(=O)c1ccc(COc2cccc3ccccc23)o1 | -6.46 | -6.46*
OCCN1CCN(Cc2cc(Cl)c3cccnc3c2O)CC1 | 1.04 | i
CCOC(=O)C1CCCN(C/C=C/c2ccccc2)C1 (stereo not drawn) | 0.06 | i
CCOC(=O)C1(CC2CC2)CCN(Cc2ccc3cccc(F)c3n2)CC1 | x | i
CCOC(=O)N1CCN(C(=O)c2cc(Cl)c(Cl)cc2C(=O)O)CC1 | x | i
Cc1ccc(S(=O)(=O)N(CC(=O)N2CCC(C)CC2)c2cccc(C)c2)cc1 | -6.15 | -6.15*
Cc1cc(C)n(-c2nc3ccccc3nc2N2CCN(S(=O)(=O)c3ccc4ccccc4c3)CC2)n1 | -5.89 | -5.89*
Cc1cccc(C(=O)NNC(=O)c2ccc(Cl)cc2)c1O | 0.27 | i
C=CCNC(=S)Nc1ccc(N(C)C)cc1 | 0.55 | i
O=C(NC(NC1CCS(=O)(=O)C1)C(=O)c1cccs1)c1ccccc1 (stereo not drawn) | x | i
SMILES | KCNQ2 enhance | KCNQ2 inh
CCc1nc2ccccc2c(C(=O)Nc2cccc(C)c2)c1C | x | i
O=C(O)CCCC(=O)N1CC(=O)Nc2ccccc21 | 1.68 | i
O=C(C1=C[C@@H](c2ccc(C(F)(F)F)cc2)C[C@@H](OCc2ccc(CO)cc2)O1)N1CCN(Cc2ccc3c(c2)OCO3)CC1 | x | i
CC(NC(=O)c1ccccc1)c1ccc(F)cc1 (stereo not drawn) | x | i
Cc1ccc(NCc2nc3ccccc3n2C)c(C)c1 | -6.62 | -6.62*
Cc1ccc(C(=S)N2CCN(Cc3ccccc3)CC2)s1 | x | i
O=S(=O)(Nc1ccc(Cc2ccncc2)cc1)c1cccs1 | 0.96 | i
COc1cc(-c2nc(-c3ccccc3)c(-c3cccs3)[nH]2)cc(OC)c1OC | x | i
O=C(O)c1ccc(COc2c(F)c(F)cc(F)c2F)cc1 | -9.04 | -9.04*
CC1CCC(NC(=O)C(Cc2ccccc2)n2cccc2)CC1 (stereo not drawn) | -5.82 | -5.82*
CCOCCCN(Cc1ccco1)S(=O)(=O)c1csc(C(N)=O)c1 | x | i
O=C(Nc1ccc(C(=O)O)cc1)/C(=C\c1ccc2c(c1)OCO2)NC(=O)c1ccco1 | 6.47* | i
COc1ccc([N+](=O)[O-])cc1/C=N/NC(=O)CNC(=O)C(c1ccccc1)c1ccccc1 | -6.06 | -6.06*
O=S(=O)(NCCN1CCOCC1)c1cc(Cl)c(Cl)cc1Cl | x | i
CC(=O)c1ccc(NC(=O)c2ccc(CSc3ccccc3)o2)cc1 | 1.07 | i
CC12CN(C(=S)Nc3ccccc3)CC(C)(CN(C(=S)Nc3ccccc3)C1)C2=O | x | i
CCOc1ccccc1C(=O)Nc1cc(C)ccc1NC(=O)c1ccco1 | x | i
Cc1noc(C)c1COC(=O)CCOc1ccccc1 | 1.08 | i
C/C(CC(=O)Nc1cc(C)ccn1)=N\NC(=O)C(=O)Nc1cccc(C)c1 | 5.36* | i
CCN(c1ccccc1)S(=O)(=O)c1cc(C(=O)Nc2ccccc2Cl)ccc1F | -6.01 | -6.01*
CCOC(=O)c1c(-c2ccccc2)csc1NC(=O)CCN1C(=O)c2ccccc2C1=O | x | i
COC(=O)C1=C(C)NC(=O)NC1c1cccc(OC)c1OCc1ccccc1 (stereo not drawn) | x | i
NC(=O)CSc1oc(-c2ccco2)nc1S(=O)(=O)c1ccc(F)cc1 | 0.09 | i
CN(CCOc1ccccc1)CC(=O)Nc1cccc(Br)c1 | -6.3 | -6.3*
Cc1nn(Cc2ccccc2)c(Cl)c1C(=O)OCc1nnc(-c2ccc(Cl)cc2)o1 | -6.09 | -6.09*
SMILES | KCNQ2 enhance | KCNQ2 inh
Cc1ccc(C(c2nnnn2C(C)(C)C)N(Cc2ccco2)Cc2cccs2)cc1 (stereo not drawn) | -6.15 | -6.15*
Cc1cccc(OCC(=O)Nc2ccccc2N2CCCCC2)c1 | x | i
COc1ccc(C(=O)c2c(C)c3ccccc3n2CC(O)CNC(C)C)cc1 (stereo not drawn) | 0.75 | i
Cc1ccccc1OCc1nnc(SCC(=O)N2CCc3ccccc32)n1C | 2.02 | i
Cc1ccc(/C=C/C(=O)O)cc1S(=O)(=O)NC1CCS(=O)(=O)C1 (stereo not drawn) | 0.06 | i
CN1c2ccccc2C(C)(C)C12C=Nc1c(ccc3ccccc13)O2 (stereo not drawn) | -5.71 | -5.71*
Cc1ccc(C)c(NC(=O)COc2cccc3c2CCN(Cc2ccccc2C)C3=O)c1 | x | i
CCCCCCC1CCC(C(=O)N2CCOCC2)CC1 (stereo not drawn) | 0.01 | i
O=c1ccc(N=Nc2ccccc2)ccc1O | 19.2* | i
CCCC1S/C(=N/N=C/c2ccc(OC)cc2)N(Cc2ccccc2)C1=O (stereo not drawn) | -6.15 | -6.15*
CC(C)OCCCNC(=O)c1cn(C)c2ccc(S(=O)(=O)N(C)C3CCCCC3)cc2c1=O | 1.22 | i
COc1ccc(CN2CCNC(=O)C2CC(=O)NCCc2nc(C)c3c(n2)CCC3)cc1C (stereo not drawn) | x | i
COCCNC(=O)/C(C#N)=C/c1ccc(O)cc1 | 0.47 | i
C=C(C)COc1ccc(-c2ncncc2Oc2ccc(OC)cc2)c(O)c1 | -5.81 | -5.81*
CC(C)(O)C#Cc1ccc(CN2CCN(CCc3ccccc3)C(CCO)C2)s1 (stereo not drawn) | 0.06 | i
Cc1ccc(-c2nc(NC(=O)CSc3cc(C)c4ccccc4n3)ns2)cc1 | x | i
Cc1ccccc1OCC(=O)Nc1ccccc1-c1ccccc1NC(=O)COc1ccccc1C | -5.61 | -5.61*
CCOC(=O)N1CCN(C(=O)C(=O)Nc2sc3c(c2C(=O)O)CC(C)(C)OC3)CC1 | 1.14 | i
CC(=O)CCSc1ncnc2sc(-c3ccccc3)cc12 | x | i
CCc1nc(Sc2nnnn2-c2ccccc2)c2c3c(sc2n1)CCCC3 | -5.92 | -5.92*
CCc1nc(SCC(=O)N2CCOCC2)c2c(=O)n(C)c(=O)n(C)c2n1 | 2.03 | i
Cc1ccc(S(=O)(=O)c2ccc([N+](=O)[O-])cn2)cc1 | -5.97 | -5.97*
